Screening results from PubChem.
Pf growth 48h: inhibits P. falciparum growth in the first generation, 48 h; P. falciparum luciferase growth in erythrocytes, 48 h; Potency, µM (titrated, usually from 28.7 µM), for inactives: at the highest dose activity change, negative = inhibition, hits mostly inhibitors; 310,000 tested, 5.9% active; AID 504832; further: potency means the concentration at half of the fitted maximal effect; on the % scale 0 is the no-effect control and ±100 the full control effect
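Growth was read as firefly luciferase luminescence after a 48 h, 37 C, 5% CO2 exposure of compounds to reporter-bearing P. falciparum cultures (0.1% parasitemia, 2% hematocrit final) in Albumax-supplemented RPMI 1640.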
Shiga inhibitor: inhibitors of Shiga toxin in Vero cells; Vero cells, Shiga toxin protein synthesis inhibition reporter; inhibition, % at 38.7 µM; 290,000 tested, 9.2% active; AID 2315; in the data active means inhibition mostly above about 28%, no sharp cut-off; inactive means mostly below about 43%; further: 0% is about no effect
CHX counter: affects cycloheximide protein synthesis inhibition readout, counter-screen | cell reporter, cycloheximide protein synthesis inhibition counterscreen | max response, % | 300,000 tested, 12% active | AID 2314; in the data active means max response mostly above about 13%, no sharp cut-off; inactive means mostly below about 14%; further: read at 38.3 µM for the half of the compounds with a filed dose; 0% is about no effect
HCMV inh: inhibitors of human cytomegalovirus | HFF cells, HCMV-luciferase reporter, 72 h; hits give low values | activity change, negative = inhibition, % at 57.5 µM | 410,000 tested, 4.5% active; in the data active means activity change below about -60%; inconclusive means no clear call, values can overlap the other calls; inactive means above about -39%; further: on the % scale 0 is the no-effect control and ±100 the full control effect
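Human foreskin fibroblasts infected with luciferase-reporter HCMV at MOI 1 PFU/cell, compounds at two doses. Luciferase measured 72 h post infection; normalized to buffer-only basal and Salinomycin (10uM) controls.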
Pf growth 96h: inhibits malaria parasite growth, 96 h; Potency, µM (titrated, usually from 28.7 µM), inactives show at the top dose activity change, negative = inhibition, actives largely listed as inhibitors; 320,000 tested, 6.9% active; P. falciparum luciferase reporter growth, 96 h; further: potency means the concentration at half of the fitted maximal effect; on the % scale 0 is the no-effect control and ±100 the full control effect
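Delayed-death screen, second-generation endpoint: infected erythrocytes, 2% hematocrit, 0.05% parasitemia final; 96 hours at 37 C, 5% CO2; luciferase detection reagent; luminescence decrease equals reduced growth.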
Numbers without * were called inactive; i = inactive; ? = inconclusive; . = no result shown; + = active, no number; ! = not active in a repeat. The list is not random: actives were taken first. Their share in the collection is about 20%. Unless noted, the call rests on the fitted dose curve; in most records, active means well fitted inhibition curve with a large enough effect; inconclusive means small, poorly fitted or top-dose-only effect, or another doubt; inactive means no such curve, though single readings can be large or run the other way.

SMILES	Pf growth 48h	Shiga inhibitor	CHX counter	HCMV inh	Pf growth 96h
COc1ccccc1NC(=O)Cn1nnc(C(=O)NCc2ccc3c(c2)OCO3)c1N	-22.1%	-3.9	10.5	-69.3*!	4.2%
C=CCOC(=O)C1=C(C)NC(C)=C(C(=O)OCC=C)C1c1ccco1	?	-7.6	-1.7	-26.7	?
CCOc1ccc(NC(=O)c2c(NCc3cccnc3)sc3c2CCC(C)C3)cc1 (stereo not drawn)	.	.	.	20.7	.
CCn1c(SCC(O)c2ccccc2)nnc1-c1ccccc1 (stereo not drawn)	24.1%	28.2*	39.2*	14.5	19.7%
COc1ccc(Cn2c(CNC(=O)Cc3ccc(OC)c(OC)c3)nc3cccnc32)cc1	.	.	.	2.5	.
CC(C)CCC(CCNCc1ccccn1)c1ccc2c(c1)OCO2 (stereo not drawn)	?	-6.9	0.8	26.8	10.4µM*
CCOc1ccccc1NC(=S)N1CCCc2ccccc21	25.0%	5.9	14.0	-32.9	?
C=CCn1c(SCc2ccc(C(=O)Nc3nccs3)cc2)nnc1-c1ccc(C)c(Cl)c1	?	18.0	-0.6	-94.3*	114.5%
S=C(Nc1ccccc1)N1CCc2ccccc21	29.3%	.	13.8*	21.8	?
N=C1SCC(=O)N1c1nc(-c2ccccc2)cs1	33.6%	40.6	21.0*	59.5	367.9%
CC1=NN(c2ccccc2)C(=O)/C1=C/c1cn(C)c2ccccc12	?	-6.3	0.4	-11.7	7.38µM*
N#Cc1cc(Oc2cccc3cccnc23)c(-n2nnc3ccccc32)cc1C#N	1.85µM*	-45.4	-10.8	.	-1.9%
Cc1cc(C(F)(F)F)nc(SCC(=O)Nc2ccccc2)n1	-10.6%	-8.7	-2.1	-9.5	9.0%
COc1ccc(C(=O)NCCS(=O)(=O)N2CCOCC2)cc1	15.1%	.	.	-39.7	36.1%
O=C(N/N=C1\CC(c2ccccc2)Oc2ccccc21)c1ccc(O)cc1 (stereo not drawn)	?	118.2*	40.5*	?	?
CCC(=O)n1nc(-c2ccc(Cl)cc2)nc1SC	138.3%	68.0*	31.7*	29.8	132.2%
CCOC(=O)c1cnc2ncnn2c1N	4.0%	-8.9	-2.1	24.2	-15.7%
CCn1cc(C(=O)N2CCN(c3ccccc3OC)CC2)c2cc(OC)c(OC)cc2c1=O	-6.1%	-3.4	-3.3	-15.4	17.6%
O=S(=O)(Nc1cccc(C(F)(F)F)c1)c1ccc(-c2cnc(C3CC3)o2)cc1	.	.	.	-38.1	.
CC(=NC1CCCCC1)c1ccc(O)cc1O	.	.	.	-20.8	.
Oc1ccccc1C=NNC(=S)Nc1ccc(F)cc1	.	.	.	-83.1*	.
O=C(Nc1ccc(Cl)cc1)c1ccc2c(c1)OCO2	197.6%	48.8*	29.6*	164.3	.
CN(CC(=O)Nc1ccc(S(=O)(=O)N2CCOCC2)cc1)Cc1ccc(F)cc1	?	.	.	-8.1	13.1µM*
CCOc1cccc(CN2CCC(n3nccc3NC(=O)CCCc3ccccc3)CC2)c1	10.4µM*	-11.4	2.5	0.1	?
O=C(CCCC(=O)N(c1ccc2c(c1)OCCO2)C(C(=O)NC1CCCCC1)c1ccc(Cl)cc1)Nc1ccccn1 (stereo not drawn)	?	32.7*	24.3*	-68.7*	?
SMILES	Pf growth 48h	Shiga inhibitor	CHX counter	HCMV inh	Pf growth 96h
Cc1ccc(NC(=O)c2cc3ccccc3o2)cc1Cl	103.2%	110.8*	46.9*	-35.4	?
CCCCCC(=O)N1CCCC(c2nc(-c3ccc(OC)cc3)no2)C1 (stereo not drawn)	14.7%	6.7	-0.7	-19.6	16.2%
CC[C@@]1([C@@H]2O[C@@H]([C@H]3O[C@@](O)(CO)[C@H](C)C[C@@H]3C)C[C@@H]2C)CC[C@H]([C@]2(C)CC[C@]3(C[C@H](O)[C@@H](C)[C@@H]([C@@H](C)[C@@H](OC)C(C)C(=O)O)O3)O2)O1 (stereo partly drawn)	.	23.3	6.2	.	.
Cc1nn(-c2ccccc2)c2sc(C(=O)Nc3cccc(O)c3)cc12	.	.	.	-30.8	.
CC(C)Oc1cccc(NC(=O)C2(C)CCN2C(=O)C(C)C)c1 (stereo not drawn)	.	.	.	-37.2	.
CCC1(C)NC(=O)N(CC(=O)Nc2cc(C)on2)C1=O (stereo not drawn)	.	.	.	4.1	.
CCOc1ccc(NC(=O)Nc2ccc(NC(C)=O)cc2)cc1	18.3%	21.7	2.8	-18.3	37.5%
O=C(NC1CCCCC1)C(=S)N1CCOCC1	37.2%	-10.0	-5.8	134.6	-15.9%
COc1ccc(OC)c(-c2csc(NC(=O)Cc3ccc(OC)c(OC)c3)n2)c1	-7.9%	-5.5	-3.8	-18.5	-18.7%
Cc1cccc(/C=N/NC(=O)CN2CCCCCCC2)c1	23.8%	12.2	14.5	-28.5	37.5%
O=C(Nc1ccccc1)Nc1cccc(Cl)c1Cl	-19.5%	+	37.4*	104.1	-33.4%
Cc1cccn2c(=O)nc(SCC(=O)N3CCOCC3)nc12	59.6%	.	.	-0.8	31.2%
Cc1nc(NC(=O)/C=C/c2ccccc2)n[nH]1	?	22.1	15.5*	-96.3*	?
Cc1cc(C)c(O)c(-c2cc(C(=O)Nc3c(C)n(C)n(-c4ccccc4)c3=O)[nH]n2)c1	6.1%	11.0	-1.7	44.0	-15.9%
O=C(NCCCn1ccnc1)c1cc(-c2cccc(O)c2)on1	41.5%	73.8*	31.0*	29.8	48.8%
O=C(CCCOc1ccccc1)NCC1CCCO1 (stereo not drawn)	32.3%	26.4	28.4*	41.8	-32.9%
Fc1cccc(-c2c(-c3ccccc3)ncc3cc(F)ccc23)c1	?	.	.	-8.7	?
CC(C)C[C@H](NC(=O)c1[nH]cnc1C(=O)Nc1ccccc1)C(=O)OC(C)(C)C	13.1µM*	-1.2	-1.0	-102.4*	?
CCN(Cc1ccccc1)S(=O)(=O)c1cc2[nH]c(=O)c(=O)[nH]c2cc1C	-18.0%	-1.7	0.8	-6.6	?
CC1(C)CC(=O)C(CC(=O)NC2CCCc3ccccc32)C(=O)C1 (stereo not drawn)	-2.9%	15.7	-1.8	-33.3	12.6%
Cc1ccc(NC(=O)CC2NCCNC2=O)cc1Cl (stereo not drawn)	17.0%	33.0	12.6	-15.5	11.6%
COc1cc([C@@H]2CC=C(C(=O)O)[C@H](c3ccccc3)N2S(=O)(=O)c2ccc(C)cc2)cc(OC)c1OC	3.29µM*	.	.	-4.0	8.28µM*
COc1ccccc1OCCC(=O)Nc1nc(C)cs1	39.6%	24.4	15.1*	?	12.6%
Cc1cc(N2CC(C(=O)NCc3cccnc3)CC2=O)ccc1C(C)C (stereo not drawn)	-13.7%	-5.7	0.7	-33.6	?
Cc1cc(C)n2c(nc3ccccc32)c1C(=O)NN	-11.1%	18.0*	45.3*	-33.9	?
Fc1ccc(Nc2nc3ccccc3n3cnnc23)c(F)c1	.	.	.	-7.5	.
C=C1CCC[C@]2(C)C[C@H]3OC(=O)C(CNC(C)(CO)CO)[C@H]3CC12 (stereo partly drawn)	.	-6.5	-6.0	-85.6*	?
CC(C)OC(=O)CC(=O)CSc1nc2c(cc1C#N)CCCC2	38.5%	81.7*	36.8*	13.4	?
CCOc1cc(NC(=O)c2ccco2)c(OCC)cc1NC(=O)CCC(=O)NCc1cccnc1	-11.1%	51.3	-1.5	.	-9.8%
COc1cc(C(=O)NC(CCSC)C(=O)OCC(=O)C(C)(C)C)cc(OC)c1OC (stereo not drawn)	-1.1%	52.7*	30.0	-10.4	21.3%
